# An excerpt weighted towards active compounds, which were near 11% of everything screened.
# L3MBTL1 inh: inhibitors of human L3MBTL1; Q9Y468; AlphaScreen L3MBTL1–H3K9me1 peptide binding; Potency, µM (top dose mostly 57.1 µM), without a hit: at the highest dose activity, negative = inhibition, usual class: inhibitors; actives 0.66% (n = 230,000); also: % is scaled to controls: 0 for no effect and ±100 for the full control effect; nearly all actives have a fitted effect of over 60% in size
#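 Read-out is AlphaScreen signal from streptavidin donor and nickel chelate acceptor beads (10 ug/mL final each) bridging L3MBTL1 (50 nM) and biotinylated K9-monomethylated H3(1-15) peptide (75 nM), after 30 min compound exposure at room temperature.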
# BAZ2B inh: blocks human BAZ2B; actives 4.4% (n = 360,000); Potency, µM (titrated, usually from 114 µM), without a hit: at the top dose activity change, negative = inhibition, hits mostly inhibitors; AID 504333; AlphaScreen BAZ2B-H3K14Ac peptide displacement; also: % is scaled to controls: 0 for no effect and ±100 for the full control effect; nearly all actives have a fitted effect of over 60% in size
#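 AlphaScreen displacement: compounds (up to 110uM) incubated 30 min at room temperature with a preformed 50 nM BAZ2B/50 nM biotinylated H3K14Ac peptide complex in PBS pH 7.4 with Tween-20. Donor and acceptor beads at 10 ug/mL final added, 20 min light-protected before reading.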
# JMJD2A Tudor: inhibitors of human JMJD2A Tudor domain. AID 504339. Potency, µM (series often up to 114 µM), without a hit: at the top dose activity change, negative = inhibition, hits mostly inhibitors. actives 4.4% (n = 390,000). AlphaScreen JMJD2A-Tudor / H3K4me3 peptide binding. O75164; also: % is scaled to controls: 0 for no effect and ±100 for the full control effect; nearly all actives have a fitted effect of over 50% in size
# G9a inh: inhibitors of human histone lysine methyltransferase G9a; G9a H3K9 monomethylation, AlphaScreen, 2 h; actives 8.8% (n = 350,000); Q96KQ7; Potency, µM (highest dose often 102 µM), for the others: top-dose activity, negative = inhibition, usual class: inhibitors; AID 504332; also: % is scaled to controls: 0 for no effect and ±100 for the full control effect; nearly all actives have a fitted effect of over 75% in size
#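 Using a bead-based AlphaScreen, monomethylated H3K9 product from 2 h room-temperature reactions (G9a 20 nM, peptide 500 nM, SAM 20 uM) was detected with 0.5 ug/mL rabbit anti-H3K9me1 antibody.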
# HP1b chromo inh: HP1-beta chromodomain-methylated histone interaction inhibition; P83916; AlphaScreen HP1-beta / biotin-H3K9me3 peptide binding; Potency, µM (titrated, usually from 114 µM), for inactives: at the top dose activity change, negative = inhibition, most hits filed as inhibitors; actives 0.56% (n = 390,000); AID 540317; also: nearly all actives have a fitted effect of over 70% in size
#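 HP1-beta protein (50 nM final) preincubated 30 min at room temperature with biotinylated H3(1-18)K9me3 peptide (50 nM) in PBS pH 7.4, 0.01% Tween-20, then compound added for 30 min. AlphaScreen streptavidin donor/nickel chelate acceptor beads (10 ug/mL final), 30 min dark, luminescence read.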
# Numbers without * were called inactive; ? = inconclusive; · = not tested or not shown; [ ] = remark or other dose. Calls follow the shape of the dose curve; as a rule, active = well fitted inhibition curve with a large enough effect; inconclusive = small, poorly fitted or top-dose-only effect; inactive = no such curve, though single readings can be large or run the other way. Potency is read from the fitted curve at half-maximal effect.
SMILES,L3MBTL1 inh,BAZ2B inh,JMJD2A Tudor,G9a inh,HP1b chromo inh
O=C(NCCCN1CCOCC1)c1cc2c(=O)[nH]c3ccccc3c2s1,24%,4%,-16%,26%[59 µM],9%
Cc1ccc(/C=C2/C(=O)ON=C2c2ccccc2)o1,-12%,28µM*,79µM*,13µM*,?
Cc1[nH]c(=S)[nH]c(=O)c1CCCO,-6%,-16%,-7%,71µM*,24%
COc1cccc(N2CCN(S(=O)(=O)c3cccc4nsnc34)CC2)c1,·,-37%,-26%,56µM*,17%
CN(CCOc1ccc(Cl)cc1)CC(O)c1ccccc1 (stereo unspecified),·,20µM*,1.1µM*,3.5µM*,71µM*
O=c1c2ccccc2oc2cc(C#Cc3ccccn3)ccc12,·,·,-19%,·,81%
Cc1ccc(-c2noc(CCC(=O)Nc3ccc(F)cc3Cl)n2)cc1,·,-29%,-3%,-10%[59 µM],7%
COc1ccc(-c2nc(SCC(=O)Nc3ccc4c(c3)OCCO4)c(-c3ccccc3)[nH]2)cc1,·,-2%,-24%,-12%[59 µM],18%
Fc1ccc(N/N=C2/CC(c3ccccc3)Oc3ccccc32)c(F)c1 (stereo unspecified),-2%,?,?,10µM*,-21%
CC(C)(C)c1nnc(NC(=O)C2CCN(C(=O)c3ccccc3)CC2)s1,·,·,-10%,·,23%
CCCCS(=O)(=O)c1oc(-c2ccc(F)cc2)nc1S(=O)(=O)c1ccccc1,·,-1%,-5%,?,54%
CC(C)(C)C(=O)OCOP(=O)(OCOC(=O)C(C)(C)C)C(C)(Oc1ccc(O)cc1)P(=O)(OCOC(=O)C(C)(C)C)OCOC(=O)C(C)(C)C,·,·,·,3.5µM*,·
NN1C(=O)NC(c2ccccc2)(c2ccccc2)C1=O,·,-5%,25µM*,8%[59 µM],29%
Cc1cccc(-c2n[nH]c(=S)n2/N=C/c2cccs2)c1,-19%,-26%,22µM*,0.71µM*,9%
CCN(CC)S(=O)(=O)c1ccc(N2CCCC2)c(NC(=O)C2=COCCO2)c1,11%,-2%,-6%,50µM*,24%
Cc1[nH]c(=O)[nH]c(=O)c1NC(=O)c1sc2nc3c(C)cccc3cc2c1N,-2%,-10%,-21%,10µM*,22%
CCCCNC(=O)c1nn2c(C(F)(F)F)cc(-c3ccc(OC)cc3)nc2c1Br,8%,0%,35µM*,0%[59 µM],23%
O=C(NCCCN1CCN(c2ccccc2)CC1)c1nnc(Cc2c(F)cccc2Cl)o1,·,?,?,-32%[59 µM],-18%
CC(C(=O)O/N=C(\N)c1ccccn1)c1ccc([N+](=O)[O-])cc1 (stereo unspecified),·,56µM*,-7%,?,27%
Nc1ccc(Oc2ccc3c(c2)C(=O)NC3=O)cc1,2%[2.29 µM],5%,-17%,-1%[0.501 µM],14%
COc1ccc(CNC(=O)c2cn(-c3cccc(OC)c3)c(=O)c3ccccc23)cc1,·,5%,2%,?,35%
Cc1nc(NS(=O)(=O)c2ccccc2)sc1C(=O)NNS(=O)(=O)c1ccccc1,·,-10%,-23%,50µM*,-13%
O=C(c1ccccc1-c1ncc[nH]1)N1CCc2c([nH]c3ccccc23)C1c1ccccn1 (stereo unspecified),0%,28µM*,?,·,-25%
COCCn1c(SCc2nc3ccccc3c(=O)[nH]2)nc2ccccc2c1=O,-4%,1%,-15%,5%,20%
CCN=C1S/C(=C/c2ccc(-c3ccc(F)cc3)o2)C(=O)N1CC,·,-32%,28%,35µM*,36%
SMILES,L3MBTL1 inh,BAZ2B inh,JMJD2A Tudor,G9a inh,HP1b chromo inh
COc1ccc(C2CC(c3ccccc3)=NN2C(=O)CCC(=O)O)cc1 (stereo unspecified),1%,-3%,-20%,·,49%
C/C(=N\NC(=O)c1cc(-c2ccco2)nc2ccccc12)c1cccnc1,-9%,-15%,-21%,40µM*,44%
Cc1ccc(OCCN2CCCCCC2)c(C)c1,·,-6%,-23%,-1%[12.7 µM],8%
CN1CCc2cccc3c2[C@H]1Cc1ccc(O)c(O)c1-3,?,?,8.9µM*,1.4µM*,14µM*
CCCCOc1ccc(C2=NC(c3ccccc3)=Nc3ccc(OC)cc3N2)cc1,·,-20%,-24%,-26%[59 µM],12%
CC(=O)N(Cc1cccnc1)c1nc2c(C)cc(C)cc2s1,·,-13%,-7%,?,17%
CCN(CC)c1ccc(NC(=O)COC(=O)COc2ccccc2[N+](=O)[O-])cc1,-21%,45µM*,32µM*,7.1µM*,-66%
O=[N+]([O-])c1ccccc1-c1ccc(C(=S)N2CCCC2)o1,?,40µM*,56µM*,10µM*,?
CCCc1cc(=O)n2[nH]c(-c3ccc(OC)cc3)nc2n1,·,-2%,7%,-10%,43%
CN(C)c1cc(Cl)c2nonc2c1N,32µM*,50µM*,?,40µM*,?
CN1CCN(C2=C(Cl)C(=O)N(c3ccc(Cl)cc3)C2=O)CC1,-7%,·,40µM*,5µM*,26%
NS(=O)(=O)c1ccc(N=Nc2c(O)c(C(=O)O)cc3ccccc23)cc1,-25%,40µM*,?,34%[0.501 µM],?
S=c1[nH]c2ccc(Cl)cc2[nH]1,14%[11.4 µM],7%,45µM*,1.6µM*,?
COc1ccc(CCN(Cc2cccs2)S(=O)(=O)c2ccc(C(=O)O)cc2)cc1OC,10%,?,-10%,·,60%
N#Cc1ccccc1S(=O)(=O)N1CCN(CC(O)COc2ccccc2F)CC1 (stereo unspecified),·,28µM*,3.2µM*,2.2µM*,?
CC(C)CC(C(=O)O)N1C(=O)C2C3c4ccccc4C(c4ccccc43)[C@@H]2C1=O (stereo partly specified),·,-15%,-13%,6%,29%
Cc1cccc(C(=O)NNc2ncnc3c2cnn3-c2ccc(C)c(Cl)c2)c1,·,0%,-22%,5%[59 µM],11%
O=C(NCCS(=O)(=O)N1CCN(c2ccccc2F)CC1)C(c1ccccc1)c1ccccc1,·,4%,-1%,-5%[59 µM],22%[57 µM]
O=C(CSc1ccccc1C(=O)N1CCN(c2ccc([N+](=O)[O-])cc2)CC1)N1CCCC1,-4%,·,-27%,·,11%
Cc1ccc(S(=O)(=O)Nc2cc(C(C(=O)OC(C)C)C(=O)C(F)(F)F)c(O)c3ccccc23)c(C)c1 (stereo unspecified),-7%,?,-29%,40µM*,-11%
O=C(CN1CCN(c2ccccc2F)CC1)c1ccc(O)cc1O,·,-29%,-23%,-28%,12%[57 µM]
COc1ccc([N+](=O)[O-])cc1NCc1ccccc1,47%,22%,42%[57.1 µM],97%[59 µM],123%
Cc1c(CNCCCc2ccccc2)c(C(=O)O)c(C)n1Cc1cccc(Cl)c1,·,-29%,?,-28%[59 µM],-36%
CO/N=C/c1ccc(N2CCN(C(=O)c3ccc(F)cc3)CC2)c([N+](=O)[O-])c1,-8%,?,?,45µM*,-35%
O=C(O)/C=C/C(=O)NCc1ccccn1,·,?,6%,45µM*,37%
Cc1ccc(N=Nc2ccc3ccccc3c2O)cc1,?,1.1µM*,3.2µM*,2µM*,?
